Source: PubChem BioAssay (several laboratories)
Compounds with a hit are over-represented: about 5.1% of the library has one in this group of screens.
NR3A LBD binder: modulates the human NR3A ligand-binding domain. NR3A LBD differential scanning fluorimetry, Tm shift; 0% = protein alone, 100% = glycine-bound protein. Tm shift relative to glycine control, % at 25 µM. 2.5% of 340,000 active;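 active = melting temperature shift of at least 10% of the positive control shift, at one fixed dose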
TMEM16A inh: inhibitors of mouse TMEM16A calcium-activated chloride channel; AID 588511; normalized B-score (activity score, 25-100; higher = stronger inhibition) at 10 µM; HEK293 TMEM16A/YFP iodide influx fluorescence, ionomycin; Q8BHY3; 1.2% of 310,000 active;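 active = ratio plate-corrected score three or more library SD toward inhibition, starting fluorescence score within five deviations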;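 note: score derived from kinetic fluorescence span divided by baseline fluorescence per well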
Target sequence (Q8BHY3 whole entry, looked up): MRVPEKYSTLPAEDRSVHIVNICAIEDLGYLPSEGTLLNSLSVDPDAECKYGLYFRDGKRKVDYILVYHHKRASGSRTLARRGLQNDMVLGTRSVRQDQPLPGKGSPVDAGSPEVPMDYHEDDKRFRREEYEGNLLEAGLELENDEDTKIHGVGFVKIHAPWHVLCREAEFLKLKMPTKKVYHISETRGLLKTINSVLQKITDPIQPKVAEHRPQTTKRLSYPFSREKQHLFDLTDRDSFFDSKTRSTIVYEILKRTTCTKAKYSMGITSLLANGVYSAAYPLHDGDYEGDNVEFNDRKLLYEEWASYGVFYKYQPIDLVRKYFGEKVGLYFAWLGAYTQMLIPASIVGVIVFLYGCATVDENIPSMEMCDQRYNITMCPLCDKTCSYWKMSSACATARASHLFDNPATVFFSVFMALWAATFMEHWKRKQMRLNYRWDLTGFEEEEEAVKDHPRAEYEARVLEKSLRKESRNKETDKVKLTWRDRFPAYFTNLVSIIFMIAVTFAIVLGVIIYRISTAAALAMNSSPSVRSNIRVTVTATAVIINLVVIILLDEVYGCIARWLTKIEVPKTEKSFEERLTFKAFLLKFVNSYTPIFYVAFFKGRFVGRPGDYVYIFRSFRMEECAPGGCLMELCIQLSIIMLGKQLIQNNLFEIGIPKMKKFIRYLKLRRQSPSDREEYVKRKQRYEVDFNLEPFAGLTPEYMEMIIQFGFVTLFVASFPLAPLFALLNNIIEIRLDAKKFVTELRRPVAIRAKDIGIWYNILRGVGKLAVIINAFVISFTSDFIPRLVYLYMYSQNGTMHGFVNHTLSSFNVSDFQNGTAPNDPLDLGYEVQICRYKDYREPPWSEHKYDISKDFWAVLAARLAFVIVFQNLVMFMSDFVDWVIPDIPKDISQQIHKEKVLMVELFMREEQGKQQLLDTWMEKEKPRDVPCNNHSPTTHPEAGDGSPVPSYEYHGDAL
ANO1 activ: activators or potentiators of mouse TMEM16A chloride channel. Q8BHY3. B-score at 10 µM. HEK293 TMEM16A/YFP-H148Q/I152L, iodide quench fluorescence; stronger effect = lower value. 0.3% of 340,000 active;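 active = fluorescence-ratio B-score plate-corrected deviation score at least 3 library SD below zero, with starting fluorescence score within 5 deviations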;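 note: channel opened by trigger with iodide after compound preincubation; score built on the fluorescence ratio of max minus min over baseline; more negative score means more quench and so TMEM16A activation or potentiation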
CRFBP-R2 agonist: agonists of human CRF-binding protein/CRF-R2 receptor complex. 0.46% of 350,000 active. HEK293 CRF-R2/CRF-BP, calcium dye fluorescence (FLIPR); percent of saturating CRF peptide response. activation, % at 13.2 µM;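 active = activation of at least 50%, plus an integration ratio under a set limit after plate pattern correction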;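 note: plate controls were neutral control wells without compound for no effect and CRF at EC100 for full effect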
MPTP inh: blocks calcium-induced mitochondrial swelling | isolated mouse mitochondria, Ca2+ swelling absorbance, 30 min | inhibition, % at 10 µM | 1.4% of 360,000 active | AID 602449;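 active = inhibition of 50% or more, scaled per plate between neutral and stimulator controls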;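 note: 0% = DMSO wells given calcium and 100% = 1 mM EGTA wells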
CRFBP-R2 block: antagonists of CRF-binding protein/CRF-R2 receptor complex; HEK293 CRF-R2/CRF-BP, CRF-induced calcium fluorescence; inhibition, % at 11.8 µM; 0.59% of 350,000 active;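 active = inhibition of the ligand-induced calcium signal above about 50% at the single tested concentration, limit read from the data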
* marks the source's active call; other numbers are inactive results; i = inactive; x = no result shown.

SMILES	NR3A LBD binder	TMEM16A inh	ANO1 activ	CRFBP-R2 agonist	MPTP inh	CRFBP-R2 block
COc1cc(S(=O)(=O)Nc2ccc(C)cc2)ccc1N=Cc1c(C)c(C#N)c(=O)n(C)c1O	2	i	-6*	80*	3	-102
CN1CCN(CCC(=O)Nc2ccc(Br)cc2)CC1	-2	i	i	-1	-1	-1
CC(NS(=O)(=O)c1ccc(OCC(=O)Nc2cccc([N+](=O)[O-])c2)cc1)c1ccccc1 (stereo not drawn)	19*	i	i	8	20	-16
CN(Cc1nc(-c2ccccn2)no1)S(=O)(=O)c1ccc(Cl)cc1	7	i	i	54*	3	-128
CCCCn1c(SCC(=O)NC(=O)Cc2ccccc2)nc2ccccc2c1=O	-10	x	i	1	1	-20
O=C(NC(CSCc1ccccc1)C(=O)N/N=C/c1ccc(O)cc1O)c1ccc([N+](=O)[O-])cc1 (stereo not drawn)	16*	i	i	0	0	6
Cc1nnc(SCC(=O)N(C)c2c(N)n(Cc3ccccc3)c(=O)[nH]c2=O)n1Cc1ccccc1	-1	i	i	2	0	81*
CCOC(=O)/C(C#N)=C/c1c(OCC)n(CC)c2ccccc12	-12	100*	i	1	3	-9
CCCNC(=O)C1(C)CCCN(C(=O)COCc2ccccc2)C1 (stereo not drawn)	x	x	x	x	0	x
C(=Nc1ccc(Nc2ccccc2)cc1)c1ccc2ccccc2c1	-13	i	i	-2	-3	12
CCCCCc1ccc(OCCC[n+]2ccccc2)c(CCCCC)c1	-4	i	i	15	18	-15
O=C(Cn1cnc2ccccc2c1=O)NCCC(=O)Nc1ccccc1C(F)(F)F	0	i	i	0	-2	-2
CC(C)CN1C(=O)C(=O)N(CC(=O)N(C)CC(=O)Nc2ccc(F)cc2)C1=O	2	x	i	0	0	-14
COc1cc(/C=N/NC(=O)c2cc(-c3ccc4c(c3)OCO4)n[nH]2)ccc1O	28*	i	i	0	1	20
O=C(Nc1ccncc1)c1cc(C2CCCCN2C(=O)CCCc2ccccc2)on1 (stereo not drawn)	x	x	x	x	2	x
CC(Oc1ccc(Cl)cc1)C(=O)Nc1ccccc1N1CCOCC1 (stereo not drawn)	-2	x	i	53*	-1	-48
CCCCOP(=O)(c1ccc(N(C)C)cc1)C(Nc1ccccc1)c1ccccc1 (stereo not drawn)	13*	i	i	0	5	24
CCOc1ccc(/C=N/NC(=O)C(O)c2ccccc2)c(O)c1 (stereo not drawn)	-1	i	i	-1	2	-2
Cc1nnsc1-c1onc(C)c1C(=O)O/N=C/c1ccc(Cl)cc1	-5	i	i	0	3	125*
O=C(CN1CCCCC1)Nc1ccc(S(=O)(=O)N2CCCCCC2)cc1	11*	i	i	0	-1	-16
CCN1CCc2c(sc(NC(=O)c3ccc(S(=O)(=O)N(CC)c4ccccc4)cc3)c2C(N)=O)C1	-3	i	i	201*	1	-150
COc1ccc(OC)c2c1sc(=NC(=O)c1ccco1)n2C	16*	i	i	3	0	-41
CC(NC(=O)COC(=O)c1ccc2c(c1)S(=O)(=O)N=C1CCCCCN12)C12CC3CC(CC(C3)C1)C2 (stereo not drawn)	18*	i	i	2	2	7
CN(C)CCN=Cc1c(O)n(Cc2ccccc2)c(=O)c2ccccc12	0	i	i	3	0	-17
O=C(O)CCCC(=O)N1CCOCCOCCOCCOCC1	2	i	i	0	1	-10
CC(C)(C)OC(=O)N/N=C/c1c[nH]c2ccccc12	-42	i	i	2	0	-5
Cc1ccc(NC(=O)CSc2nnc3n2CCCCC3)cc1S(=O)(=O)N1CCOCC1	x	x	x	1	0	5
CN(C)S(=O)(=O)N1CCN(C(=O)c2cccc(Br)c2)CC1	11*	i	i	-2	-1	13
Cc1cccc(C)c1NC(=O)C(c1ccccc1)n1c(-c2ccccc2)nc2ccccc21 (stereo not drawn)	x	x	x	x	-2	x
Cc1ccc(N(CC(=O)Nc2ccccc2C(=O)N2CCOCC2)S(C)(=O)=O)cc1	13*	i	i	0	-2	-5
